# From the supplement of paper PMC8728848
# The sample as a whole holds a higher share of the strongest signals than the screen did.
# B1: Als3-41 (Candida albicans) (protein)
# chain: KTITGVFNSFNSLTWSNAATYNYKGPGTPTWNAVLGWSLDGTSASPGDTFTLNMPCVFKFTTSQTSVDLTAHGVKYATCQFQAGEEFMTFSTLTCTVSNTLTPSIKALGTVTLPLAFNVGGTGSSVDLEDSKCFTAGTNTVTFNDGGKKISINVDFERSNVDPKGYLTDSRVIPSLNKVSTLFVAPQCANGYTSGTMGFANTYGDVQIDCSNIHVGITKGLNDWNYPVSSESFSYTKTCSSNGIFITYKNVPAGYRPFVDAYISATDVNSYTLSYANEYTCAGGYWQRAPFTLRWTGYRNSDAGSNGIVIVATTRTVTDSTTAVTTLPFDPNRDKTKTIEILKPIPTTTITTSYVGVTTSYLTKTAPIGETATVIVD
# How the values were obtained:
# Assay in all cases: glycan array binding signal (z-score within array); higher = stronger binding
# Settings in all cases: glycan notation: IUPAC condensed, linker removed
# Fuc(a1-2)Gal(b1-3)GlcNAc = target: Fuc(a1-2)Gal(b1-3)GlcNAc
# In short: (§1)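 Glycan array data were curated from 3228 arrays in the Consortium for Functional Glycomics database and kept only where the protein sequence was available. Glycan names were converted to IUPAC-condensed notation, and columns mapping to the same glycan were averaged. The binding signal is a within-array Z-score, averaged across arrays of the same protein sequence at different concentrations or buffers and across linkers. Negative Z-scores can be read as non-binding.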
# [1] = target: Fuc(a1-2)Gal(b1-3)GlcNAc(b1-2)Man(a1-3)[Fuc(a1-2)Gal(b1-3)GlcNAc(b1-2)Man(a1-6)]Man(b1-4)GlcNAc(b1-4)[Fuc(a1-6)]GlcNAc
# In short: as §1
# [2] = target: Fuc(a1-2)Gal(b1-3)GlcNAc(b1-3)Gal(b1-4)Glc
# In short: as §1
# [3] = target: Fuc(a1-2)Gal6S(b1-3)GlcNAc
# In short: as §1
# [4] = target: Fuc(a1-2)[Gal(a1-3)]Gal(b1-4)GlcNAc(b1-2)Man(a1-3)[Fuc(a1-2)[Gal(a1-3)]Gal(b1-4)GlcNAc(b1-2)Man(a1-6)]Man(b1-4)GlcNAc(b1-4)GlcNAc
# In short: as §1
# [5] = target: Fuc(a1-2)[Gal(a1-3)]Gal(b1-4)GlcNAc(b1-3)[Fuc(a1-2)[Gal(a1-3)]Gal(b1-4)GlcNAc(b1-6)]GalNAc
# In short: as §1
# [6] = target: Fuc(a1-2)[Gal(a1-3)]Gal(b1-4)GlcNAc(b1-6)GalNAc
# In short: as §1
# [7] = target: Fuc(a1-2)[GalNAc(a1-3)]Gal(b1-3)GlcNAc(b1-2)Man(a1-3)[Fuc(a1-2)[GalNAc(a1-3)]Gal(b1-3)GlcNAc(b1-2)Man(a1-6)]Man(b1-4)GlcNAc(b1-4)GlcNAc
# In short: as §1
# [8] = target: Fuc(a1-2)[GalNAc(a1-3)]Gal(b1-4)GlcNAc(b1-2)Man(a1-3)[Fuc(a1-2)[GalNAc(a1-3)]Gal(b1-4)GlcNAc(b1-2)Man(a1-6)]Man(b1-4)GlcNAc(b1-4)[Fuc(a1-6)]GlcNAc
# In short: as §1
# [9] = target: Fuc(a1-2)[GalNAc(a1-3)]Gal(b1-4)GlcNAc(b1-3)Gal(b1-4)GlcNAc(b1-3)Gal(b1-4)GlcNAc
# In short: as §1
# [10] = target: Fuc(a1-3)[Gal(b1-4)]GlcNAc(b1-3)Gal(b1-3)[Fuc(a1-4)]GlcNAc
# In short: as §1
# [11] = target: Fuc(a1-3)[Gal3S(b1-4)]GlcNAc6S
# In short: as §1
# Fuc(a1-4)GlcNAc = target: Fuc(a1-4)GlcNAc
# In short: as §1
# Gal(a1-2)Gal = target: Gal(a1-2)Gal
# In short: as §1
# Gal(b1-2)Gal = target: Gal(b1-2)Gal
# In short: as §1
# [12] = target: Gal(b1-3)GlcNAc(b1-3)Gal(b1-4)GlcNAc(b1-2)[Gal(b1-3)GlcNAc(b1-3)Gal(b1-4)GlcNAc(b1-6)]Man(a1-6)[Gal(b1-3)GlcNAc(b1-3)Gal(b1-4)GlcNAc(b1-2)Man(a1-3)]Man(b1-4)GlcNAc(b1-4)[Fuc(a1-6)]GlcNAc
# In short: as §1
# [13] = target: Gal(b1-3)[Fuc(a1-4)]GlcNAc
# In short: as §1
# [14] = target: Gal(b1-3)[Neu5Ac(b2-6)]GalNAc
# In short: as §1
# [15] = target: Gal(b1-4)GlcNAc(b1-2)Man(a1-6)[GlcNAc(b1-2)Man(a1-3)]Man(b1-4)GlcNAc(b1-4)GlcNAc
# In short: as §1
# [16] = target: Gal(b1-4)GlcNAc(b1-3)Gal(b1-4)GlcNAc(b1-2)Man(a1-3)[Gal(b1-4)GlcNAc(b1-3)Gal(b1-4)GlcNAc(b1-2)Man(a1-6)]Man(b1-4)GlcNAc(b1-4)GlcNAc
# In short: as §1
# [17] = target: Gal(b1-4)GlcNAc(b1-3)Gal(b1-4)GlcNAc(b1-3)Gal(b1-4)GlcNAc(b1-2)Man(a1-3)[Gal(b1-4)GlcNAc(b1-3)Gal(b1-4)GlcNAc(b1-3)Gal(b1-4)GlcNAc(b1-2)Man(a1-6)]Man(b1-4)GlcNAc(b1-4)GlcNAc
# In short: as §1
# [18] = target: Gal(b1-4)GlcNAc(b1-3)Gal(b1-4)GlcNAc(b1-3)Gal(b1-4)GlcNAc(b1-3)Gal(b1-4)GlcNAc(b1-3)Gal(b1-4)GlcNAc(b1-2)Man(a1-3)[Gal(b1-4)GlcNAc(b1-3)Gal(b1-4)GlcNAc(b1-3)Gal(b1-4)GlcNAc(b1-3)Gal(b1-4)GlcNAc(b1-3)Gal(b1-4)GlcNAc(b1-2)Man(a1-6)]Man(b1-4)GlcNAc(b1-4)GlcNAc
# In short: as §1
# [19] = target: Gal(b1-4)GlcNAc(b1-3)Gal(b1-4)GlcNAc(b1-3)Gal(b1-4)GlcNAc(b1-3)Gal(b1-4)GlcNAc(b1-3)Gal(b1-4)GlcNAc(b1-2)[Gal(b1-4)GlcNAc(b1-3)Gal(b1-4)GlcNAc(b1-3)Gal(b1-4)GlcNAc(b1-3)Gal(b1-4)GlcNAc(b1-3)Gal(b1-4)GlcNAc(b1-6)]Man(a1-6)[Gal(b1-4)GlcNAc(b1-3)Gal(b1-4)GlcNAc(b1-3)Gal(b1-4)GlcNAc(b1-3)Gal(b1-4)GlcNAc(b1-3)Gal(b1-4)GlcNAc(b1-2)Man(a1-3)]Man(b1-4)GlcNAc(b1-4)[Fuc(a1-6)]GlcNAc
# In short: as §1
# [20] = target: Gal(b1-4)GlcNAc(b1-3)[Fuc(a1-3)GlcNAc(b1-6)]Gal(b1-4)Glc
# In short: as §1
# Gal3S(b1-4)Glc6S = target: Gal3S(b1-4)Glc6S
# In short: as §1
# GalNAc(b1-4)GlcNAc = target: GalNAc(b1-4)GlcNAc
# In short: as §1
# GalNAc(b1-4)GlcNAc6S = target: GalNAc(b1-4)GlcNAc6S
# In short: as §1
# [21] = target: GlcNAc(b1-2)[GlcNAc(b1-4)]Man(a1-3)[GlcNAc(b1-4)][GlcNAc(b1-2)[GlcNAc(b1-6)]Man(a1-6)]Man(b1-4)GlcNAc(b1-4)[Fuc(a1-6)]GlcNAc
# In short: as §1
# [22] = target: GlcNAc(b1-3)Gal(b1-4)GlcNAc(b1-2)[GlcNAc(b1-3)Gal(b1-4)GlcNAc(b1-6)]Man(a1-6)[GlcNAc(b1-3)Gal(b1-4)GlcNAc(b1-2)Man(a1-3)]Man(b1-4)GlcNAc(b1-4)GlcNAc
# In short: as §1
# [23] = target: GlcNAc(b1-3)Gal(b1-4)GlcNAc(b1-3)Gal(b1-4)GlcNAc(b1-2)Man(a1-3)[GlcNAc(b1-3)Gal(b1-4)GlcNAc(b1-3)Gal(b1-4)GlcNAc(b1-2)Man(a1-6)]Man(b1-4)GlcNAc(b1-4)GlcNAc
# In short: as §1
binder,measurement,setting,value
B1,glycan array binding signal (z-score),Fuc(a1-2)Gal(b1-3)GlcNAc,-0.256
same,glycan array binding signal (z-score),[1],-0.306
same,glycan array binding signal (z-score),[2],-0.317
same,glycan array binding signal (z-score),[3],-0.047
same,glycan array binding signal (z-score),[4],-0.283
same,glycan array binding signal (z-score),[5],1.91
same,glycan array binding signal (z-score),[6],-0.229
same,glycan array binding signal (z-score),[7],-0.203
same,glycan array binding signal (z-score),[8],-0.001
same,glycan array binding signal (z-score),[9],1.63
same,glycan array binding signal (z-score),[10],-0.315
same,glycan array binding signal (z-score),[11],1.6
same,glycan array binding signal (z-score),Fuc(a1-4)GlcNAc,7.63
same,glycan array binding signal (z-score),Gal(a1-2)Gal,-0.006
same,glycan array binding signal (z-score),Gal(b1-2)Gal,-0.182
same,glycan array binding signal (z-score),[12],0.669
same,glycan array binding signal (z-score),[13],-0.315
same,glycan array binding signal (z-score),[14],-0.359
same,glycan array binding signal (z-score),[15],-0.102
same,glycan array binding signal (z-score),[16],6.2
same,glycan array binding signal (z-score),[17],2.56
same,glycan array binding signal (z-score),[18],1.05
same,glycan array binding signal (z-score),[19],-0.117
same,glycan array binding signal (z-score),[20],-0.31
same,glycan array binding signal (z-score),Gal3S(b1-4)Glc6S,-0.151
same,glycan array binding signal (z-score),GalNAc(b1-4)GlcNAc,0.551
same,glycan array binding signal (z-score),GalNAc(b1-4)GlcNAc6S,1.79
same,glycan array binding signal (z-score),[21],-0.311
same,glycan array binding signal (z-score),[22],1.97
same,glycan array binding signal (z-score),[23],2.21
